Assay [1] concerns RAW-Dual. As to the kind of experiment: NF-kB SEAP reporter activity, fold change vs agonist alone; cytotoxicity flag (confluency mask): not cytotoxic; higher = enhanced NF-kB activity. Put shortly:
(§1)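 After 50 nL of library stock was delivered by pin tool to RAW-Dual macrophages (50,000 cells/well, DMEM, 384-well plates), a PRR agonist was added 1 h later and the plates were kept at 37 °C, 5% CO2. Twenty hours later, IRF was read from supernatant by QuantiLuc luminescence and NF-κB by QuantiBlue absorbance at 620 nm. Reporter activity is stated as fold change over agonist-alone wells. Wells with IncuCyte confluency under 70% of agonist controls in both mask sets were counted as cytotoxic.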

Assay [2] relates to RAW-Dual. Nature of the assay: NF-kB SEAP reporter activity, fold change vs agonist alone; higher = enhanced NF-kB activity. Put shortly: as §1
Assay [3] relates to RAW-Dual. As to the kind of experiment: NF-kB SEAP reporter activity, fold change vs agonist alone; cytotoxicity flag (confluency mask): cytotoxic (confluency <70% of control); higher = enhanced NF-kB activity. Put shortly:
as §1

The mark [4] stands for this setting: agonist: ODN 1826 (TLR9) 0.5 ug/mL.
Setting [5] is: agonist: Pam2CSK4 (TLR2/6) 0.1 ug/mL.
Where [6] appears, read: agonist: Pam3CSK4 (TLR2/1) 0.1 ug/mL.
Where [7] appears, read: library stock concentration (final ~1000-fold dilution): 10 mM, cytotoxicity flag (confluency mask): not cytotoxic, agonist: Imiquimod (TLR7) […].
The mark [8] stands for this setting: library stock concentration (final ~1000-fold dilution): 10 mM, cytotoxicity flag (confluency mask): not cytotoxic, agonist: MPLA (TLR4) […].
Where [9] appears, read: library stock concentration (final ~1000-fold dilution): 10 mM, cytotoxicity flag (confluency mask): cytotoxic (confluency <70% of control), agonist: Imiquimod (TLR7) […].
Where [10] appears, read: library stock concentration (final ~1000-fold dilution): 10 mM, cytotoxicity flag (confluency mask): cytotoxic (confluency <70% of control), agonist: MPLA (TLR4) […].
Where [11] appears, read: library stock concentration (final ~1000-fold dilution): 2 mM, cytotoxicity flag (confluency mask): not cytotoxic, agonist: Imiquimod (TLR7) […].
Where [12] appears, read: library stock concentration (final ~1000-fold dilution): 2 mM, cytotoxicity flag (confluency mask): not cytotoxic, agonist: MPLA (TLR4) […].

The values that follow come from the supplement of paper PMC10037445.

Each structure is given as a SMILES string. Whole data set: some 2,900 compounds, median “NF-kB SEAP reporter activity, fold change vs agonist alone” near 0.99, cut for the highest 2% near 2.6. What follows is part of a selection rich in the highest values, with near analogues and random picks from the rest.

On to `Cc1cc(N2CC(C)NC(C)C2)ncc1-c1ccc(-c2nc3c(ccn3C)c(=O)[nH]2)cc1` (stereo not given) (library stock concentration (final ~1000-fold dilution): 10 mM), for which the “NF-kB SEAP reporter activity” value came out at 2.18 in assay [1] (agonist: LPS (TLR4) 0.1 ug/mL), 0.278 in assay [1] (setting [4]), 1.38 in assay [1] (setting [5]) and 1.63 in assay [1] (setting [6]).
For the molecule `Cc1cc(N2CC(C)NC(C)C2)ncc1-c1ccc(-c2nc3c(ccn3C)c(=O)[nH]2)cc1` (stereo not given), the “NF-kB SEAP reporter activity” value in assay [2] (setting [7]) was found to be 1.14; in assay [2] (setting [8]), 2.01.
On to `CCC(=O)N1CCN(c2ccc(-n3c(=O)ccc4cnc5ccc(-c6cnc7ccccc7c6)cc5c43)cc2C(F)(F)F)CC1` (library stock concentration (final ~1000-fold dilution): 2 mM), for which the “NF-kB SEAP reporter activity” value in assay [1] (agonist: LPS (TLR4) 0.1 ug/mL) stood at 1.55; in assay [1] (setting [4]), 1.02; in assay [1] (setting [5]), 0.421; in assay [1] (setting [6]), 0.629.
Regarding `Nc1ccc(-c2ccc3ncc4ccc(=O)n(-c5cccc(C(F)(F)F)c5)c4c3c2)cn1` (library stock concentration (final ~1000-fold dilution): 10 mM), the “NF-kB SEAP reporter activity” value came to 5.68 in assay [3] (agonist: LPS (TLR4) 0.1 ug/mL), 2.16 in assay [3] (setting [4]), 1.77 in assay [3] (setting [5]) and 3.14 in assay [3] (setting [6]).
The matching figures for `COc1ccc(-c2ccc3ncc4c(c3c2)n(-c2ccc(N3CCNCC3)c(C(F)(F)F)c2)c(=O)n4C)cn1.O=C(O)/C=C\C(=O)O` (library stock concentration (final ~1000-fold dilution): 10 mM): 0.236, 0.205, 0.085 and 0.217.
Turning to `Nc1ccc(-c2ccc3ncc4ccc(=O)n(-c5cccc(C(F)(F)F)c5)c4c3c2)cn1`, the “NF-kB SEAP reporter activity” value in assay [2] (setting [9]) came to 2.12; in assay [2] (setting [10]), 2.7.
For the molecule `COc1ccc(-c2ccc3ncc4c(c3c2)n(-c2ccc(N3CCNCC3)c(C(F)(F)F)c2)c(=O)n4C)cn1.O=C(O)/C=C\C(=O)O`, the “NF-kB SEAP reporter activity” value was determined as 0.273 in assay [2] (setting [9]) and 0.298 in assay [2] (setting [10]).
With `CCC(=O)N1CCN(c2ccc(-n3c(=O)ccc4cnc5ccc(-c6cnc7ccccc7c6)cc5c43)cc2C(F)(F)F)CC1`, the “NF-kB SEAP reporter activity” value was determined as 0.44 in assay [2] (setting [11]) and 1.51 in assay [2] (setting [12]).
On the same counts, the results for `CCNC1(C(N)=O)CCN(c2ncnc3c2nc(-c2ccccc2Cl)n3-c2ccc(Cl)cc2)CC1.Cl` are 0.57 and 0.847.
As for `CCNC1(C(N)=O)CCN(c2ncnc3c2nc(-c2ccccc2Cl)n3-c2ccc(Cl)cc2)CC1.Cl` (library stock concentration (final ~1000-fold dilution): 2 mM), the “NF-kB SEAP reporter activity” value in assay [1] (agonist: LPS (TLR4) 0.1 ug/mL) is 0.587; in assay [1] (setting [4]), 0.493; in assay [1] (setting [5]), 0.537; in assay [1] (setting [6]) it was 0.482.
On the same counts, the results for `COc1ccc(-c2ccc3c(N4CCOCC4C)nc(N4CCOCC4C)nc3n2)cc1CO` (stereo not given) (library stock concentration (final ~1000-fold dilution): 10 mM) are 1.62, 1.12, 0.372 and 0.555.
For `COc1ccc(-c2ccc3c(N4CCOCC4C)nc(N4CCOCC4C)nc3n2)cc1CO` (stereo not given), the “NF-kB SEAP reporter activity” value is 1.11 in assay [2] (setting [7]) and 1.53 in assay [2] (setting [8]).
On to `Cc1cc(O)c(-c2ccc(C(C)CN(C)C)cc2)c2c1[nH]c(=O)c1sccc12.Cl.Cl` (stereo not given), for which the “NF-kB SEAP reporter activity” value in assay [2] (setting [9]) came to 1.2; in assay [2] (setting [10]), 1.37.
Consider `Cc1cc(O)c(-c2ccc(C(C)CN(C)C)cc2)c2c1[nH]c(=O)c1sccc12.Cl.Cl` (stereo not given) (library stock concentration (final ~1000-fold dilution): 10 mM), for which the “NF-kB SEAP reporter activity” value is 0.764 in assay [3] (agonist: LPS (TLR4) 0.1 ug/mL), 0.357 in assay [3] (setting [4]), 0.311 in assay [3] (setting [5]) and 0.482 in assay [3] (setting [6]).
Take `CC(N)C12CC3CC(CC(C3)C1)C2.Cl` (stereo not given) (library stock concentration (final ~1000-fold dilution): 10 mM): the “NF-kB SEAP reporter activity” value stood at 1.15 in assay [1] (agonist: LPS (TLR4) 0.1 ug/mL), 0.619 in assay [1] (setting [4]), 1.24 in assay [1] (setting [5]) and 0.847 in assay [1] (setting [6]).
In the case of `CC(N)C12CC3CC(CC(C3)C1)C2.Cl` (stereo not given), in assay [2] (setting [8]), the “NF-kB SEAP reporter activity” value is 1.06.
With `O=C(Cn1nnc(-c2ccncc2)c1-c1ccccc1)Nc1ccc(-c2ccccc2)cn1`, the “NF-kB SEAP reporter activity” value in assay [2] (setting [7]) stood at 0.711; in assay [2] (setting [8]), 0.961.
With `O=C(Cn1nnc(-c2ccncc2)c1-c1ccccc1)Nc1ccc(-c2ccccc2)cn1` (library stock concentration (final ~1000-fold dilution): 10 mM), the “NF-kB SEAP reporter activity” value came out at 1.06 in assay [1] (agonist: LPS (TLR4) 0.1 ug/mL), 0.623 in assay [1] (setting [4]), 0.34 in assay [1] (setting [5]) and 0.345 in assay [1] (setting [6]).
Take `Cc1noc(C)c1-c1cnc2c(-c3ccc(C(=O)O)cc3)cn(C(C)c3ccccn3)c2c1` (stereo not given) (library stock concentration (final ~1000-fold dilution): 10 mM): the “NF-kB SEAP reporter activity” value in assay [1] (agonist: LPS (TLR4) 0.1 ug/mL) was 2.32; in assay [1] (setting [4]) it was 1.73; in assay [1] (setting [5]), 0.767; in assay [1] (setting [6]), 2.09.
As for `Cc1noc(C)c1-c1ccc2[nH]c(=O)n3c2c1OCC3c1ccccn1` (stereo not given), the “NF-kB SEAP reporter activity” value in assay [2] (setting [7]) came to 1.5; in assay [2] (setting [8]) it was 2.28.
On to `COc1cc2c(cc1-c1c(C)noc1C)ncc1[nH]c(=O)n(C(C)c3ccccn3)c12` (stereo not given), for which the “NF-kB SEAP reporter activity” value is 2.61 in assay [2] (setting [9]) and 2.46 in assay [2] (setting [10]).
With `COc1cc2c(cc1-c1c(C)noc1C)ncc1[nH]c(=O)n(C(C)c3ccccn3)c12` (stereo not given) (library stock concentration (final ~1000-fold dilution): 10 mM), the “NF-kB SEAP reporter activity” value in assay [3] (agonist: LPS (TLR4) 0.1 ug/mL) is 4.87; in assay [3] (setting [4]) it was 2.55; in assay [3] (setting [5]), 0.529; in assay [3] (setting [6]), 1.93.
Turning to `Cc1noc(C)c1-c1cnc2c(-c3ccc(C(=O)O)cc3)cn(C(C)c3ccccn3)c2c1` (stereo not given), the “NF-kB SEAP reporter activity” value in assay [2] (setting [7]) came to 1.59; in assay [2] (setting [8]), 2.29.
As for `Cc1noc(C)c1-c1ccc2[nH]c(=O)n3c2c1OCC3c1ccccn1` (stereo not given) (library stock concentration (final ~1000-fold dilution): 10 mM), the “NF-kB SEAP reporter activity” value was found to be 1.61 in assay [1] (agonist: LPS (TLR4) 0.1 ug/mL), 1.67 in assay [1] (setting [4]), 0.501 in assay [1] (setting [5]) and 1.34 in assay [1] (setting [6]).
As for `C=CC(=O)N1CCC(C2CCNc3c(C(N)=O)c(-c4ccc(Oc5ccccc5)cc4)nn32)CC1` (stereo not given) (library stock concentration (final ~1000-fold dilution): 10 mM), the “NF-kB SEAP reporter activity” value was 0.708 in assay [1] (agonist: LPS (TLR4) 0.1 ug/mL), 0.413 in assay [1] (setting [4]), 0.25 in assay [1] (setting [5]) and 0.279 in assay [1] (setting [6]).
On to `C=CC(=O)N1CCC(C2CCNc3c(C(N)=O)c(-c4ccc(Oc5ccccc5)cc4)nn32)CC1` (stereo not given), for which the “NF-kB SEAP reporter activity” value in assay [2] (setting [7]) was 0.477; in assay [2] (setting [8]), 0.541.
Consider `Cn1c(=O)cc(C(=O)Nc2ccc3c(c2)OCCO3)c2ccccc21`, for which the “NF-kB SEAP reporter activity” value in assay [2] (setting [7]) worked out at 0.997; in assay [2] (setting [8]), 0.999.
`Cn1c(=O)cc(C(=O)Nc2ccc3c(c2)OCCO3)c2ccccc21` (library stock concentration (final ~1000-fold dilution): 10 mM): the “NF-kB SEAP reporter activity” value amounted to 0.989 in assay [1] (agonist: LPS (TLR4) 0.1 ug/mL), 1.02 in assay [1] (setting [4]), 0.995 in assay [1] (setting [5]) and 1.07 in assay [1] (setting [6]).
For the molecule `CC#CCn1c(N2CCCC(N)C2)nc2c1c(=O)n(Cc1nc(C)c3ccccc3n1)c(=O)n2C` (stereo not given), the “NF-kB SEAP reporter activity” value turned out to be 0.851 in assay [2] (setting [7]) and 1 in assay [2] (setting [8]).
On to `CC#CCn1c(N2CCCC(N)C2)nc2c1c(=O)n(Cc1nc(C)c3ccccc3n1)c(=O)n2C` (stereo not given) (library stock concentration (final ~1000-fold dilution): 10 mM), for which the “NF-kB SEAP reporter activity” value in assay [1] (agonist: LPS (TLR4) 0.1 ug/mL) turned out to be 1.31; in assay [1] (setting [4]), 0.823; in assay [1] (setting [5]) it was 1.05; in assay [1] (setting [6]), 1.17.
In the case of `O=c1ccoc2cc(O)ccc12`, the “NF-kB SEAP reporter activity” value in assay [2] (setting [7]) is 1.18; in assay [2] (setting [8]) it was 1.15.
With `O=c1ccoc2cc(O)ccc12` (library stock concentration (final ~1000-fold dilution): 10 mM), the “NF-kB SEAP reporter activity” value in assay [1] (agonist: LPS (TLR4) 0.1 ug/mL) came to 1.85; in assay [1] (setting [4]) it was 1.15; in assay [1] (setting [5]), 1.04; in assay [1] (setting [6]), 0.865.
